Assay outcomes deposited in PubChem BioAssay by National Center for Advancing Translational Sciences (NCATS).
This is a sample that favours compounds with a hit; in the whole collection about 7.5% have one here.
NPC1 promoter act: qHTS Assay for NPC1 Promoter Activators; Huh7 NPC1 promoter luciferase reporter, 24 h; Potency, µM (doses to about 9.22 µM), without a hit: at the highest dose activation, usual class: activators; actives 2.4% (n = 320,000); AID 485313, 2010; note: % of control where 0% means no effect; nearly all actives have a fitted effect of over 60% in size
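In 1536-well qHTS, Huh7 cells harboring an NPC1 promoter–luciferase construct received compound for 24 h; activation was quantified by luminescence following luciferase reagent addition.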
ELG1 genotoxic: qHTS screen for small molecules that induce genotoxicity in human embryonic kidney (HEK293T) cells expressing luciferase-tagged ELG1 | Potency, µM (series often up to 46 µM), without a hit: at the highest dose activity change, positive = activation, hits mostly activators | HEK293T ELG1-luciferase reporter, luminescence, 16 h | actives 1.3% (n = 330,000) | AID 504466, 2011; note: % of control where 0% means no effect; nearly all actives have a fitted effect of over 60% in size
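Genotoxicity was scored as increased ELG1-luciferase reporter signal, measured by ONE-Glo luminescence (30 min, room temperature). Compound or vehicle exposure of the HEK293T reporter cells lasted 16 hr at 37°C.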
SMN2 splice up: qHTS Assay for Enhancers of SMN2 Splice Variant Expression; HEK293 SMN2-luciferase splicing reporter, luminescence, 30-36 h; Potency, µM (highest dose often 46.1 µM), for the others: top-dose activity change, positive = activation, most hits filed as activators; actives 2.8% (n = 210,000); AID 1458, 2008; note: % of control where 0% means no effect; nearly all actives have a fitted effect of over 55% in size
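HEK293 cells carry an SMN2 minigene-luciferase reporter in which exon 7 inclusion puts luciferase in frame. Cells were seeded at 2000 cells/well, attached for 10-12 hours, then exposed to compounds for 30-36 hours at 37C before ONE-Glo luminescence.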
Rab9 prom act: qHTS Assay for Rab9 Promoter Activators; Potency, µM (series often up to 9.22 µM), for the others: top-dose activation, negative = inhibition, actives largely listed as activators; AID 485297, 2010; actives 2.8% (n = 320,000); Huh7 Rab9 promoter-luciferase reporter, luminescence, 24 h; note: % of control where 0% means no effect; nearly all actives have a fitted effect of over 60% in size
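Quantitative HTS format; Huh7 Rab9-luciferase reporter cells (1500/well) receive compound 2 h post-plating, incubate 24 h at 37 °C, then get luciferase reagent for 10 min before luminescence reading.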
FLuc counter: qHTS profiling assay for firefly luciferase inhibitor/activator using purifed enzyme and Km concentrations of substrates (counterscreen for miR-21 project). purified FLuc, Km substrates, luminescence inhibition. Potency, µM (top dose mostly 57.5 µM), for inactives: at the highest dose activity change, negative = inhibition, actives largely listed as inhibitors. actives 6.9% (n = 360,000). AID 588342, 2011;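 note: plate controls were vehicle for no effect and reference inhibitor for full effect; nearly all actives have a fitted effect of over 55% in size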
Target sequence (P08659 whole entry, looked up): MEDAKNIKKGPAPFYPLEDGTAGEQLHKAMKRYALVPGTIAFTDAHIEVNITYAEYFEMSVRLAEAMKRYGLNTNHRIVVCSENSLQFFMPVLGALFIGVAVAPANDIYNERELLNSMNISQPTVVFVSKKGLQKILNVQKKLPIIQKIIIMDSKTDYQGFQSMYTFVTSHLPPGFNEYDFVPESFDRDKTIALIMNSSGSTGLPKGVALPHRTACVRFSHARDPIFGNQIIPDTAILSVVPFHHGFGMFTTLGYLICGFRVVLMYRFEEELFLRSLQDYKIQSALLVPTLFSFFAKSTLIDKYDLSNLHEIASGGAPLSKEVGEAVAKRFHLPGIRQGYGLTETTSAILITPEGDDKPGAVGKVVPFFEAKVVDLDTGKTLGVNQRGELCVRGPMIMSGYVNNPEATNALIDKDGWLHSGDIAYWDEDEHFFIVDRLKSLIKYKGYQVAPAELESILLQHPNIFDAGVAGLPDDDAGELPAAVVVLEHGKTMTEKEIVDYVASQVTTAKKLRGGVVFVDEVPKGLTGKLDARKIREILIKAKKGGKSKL
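Purified P. pyralis luciferase, 10 nM final, with Km-level 10 uM D-luciferin and 10 uM ATP in 50 mM Tris acetate pH 7.5, 10 mM Mg acetate, 0.01% Tween-20, 0.05% BSA; 6-point qHTS titration about 60 µM downward; luminescence read.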
An asterisk follows results filed as active; [ ] = remark or other dose. Calls come from the whole dose curve; as a rule, active = well fitted curve in the direction sought with a large enough effect; inconclusive = small, poorly fitted or top-dose-only effect, or another doubt; inactive = no such curve, though single readings can be large; an effect the other way counts as inactive or inconclusive. Potency is the fitted concentration of half-maximal effect.

CC(C)n1nc(C(=O)NNC(=O)c2ccc(OC(F)F)cc2)c2ccccc2c1=O was read as NPC1 promoter act -4%, ELG1 genotoxic 0%, Rab9 prom act -12% and FLuc counter -9%.
`O=C(CN1CCc2cc3c(cc2C1)OCCCO3)Nc1cccc([N+](=O)[O-])c1` gave NPC1 promoter act 0%, ELG1 genotoxic -1%, Rab9 prom act 4% and FLuc counter 2%.
CCN1CCN(Cc2ccc(NC(=O)Nc3ccc(OC)cc3)cc2)CC1 was read as NPC1 promoter act 17%, ELG1 genotoxic inconclusive, SMN2 splice up 19%, Rab9 prom act 28% and FLuc counter inconclusive.
Screening Cc1ccc(NC(=O)c2ccc(CSc3ccccn3)cc2)c(O)c1 returned NPC1 promoter act 12%, ELG1 genotoxic 0%, Rab9 prom act 11% and FLuc counter 24µM*.
Nc1nonc1C(=O)N/N=C\c1cc2c(cc1Cl)OCO2 was read as NPC1 promoter act -7%, ELG1 genotoxic 15%, Rab9 prom act -2% and FLuc counter inconclusive.
For CCc1ccc(-c2nc(CSCC(=O)NC3CC3)c(C)o2)cc1 the results were NPC1 promoter act -15%, ELG1 genotoxic 2%, Rab9 prom act -29% and FLuc counter 19µM*.
For O=C(NC(=S)Nc1cccc([N+](=O)[O-])c1)c1ccco1 the results were NPC1 promoter act 16%, ELG1 genotoxic 6%, SMN2 splice up 28%, Rab9 prom act 28% and FLuc counter 2%.
For O=C(O)c1cc2c(s1)-c1ccccc1CC2 the results were NPC1 promoter act 2%, ELG1 genotoxic 2%, SMN2 splice up -13%[1.84 µM], Rab9 prom act 8% and FLuc counter -16%.
Screening CC(=O)Nc1ccc(S(=O)(=O)NC2(C(F)(F)F)NC(=O)N(c3ccccc3F)C2=O)cc1 (configuration not stated) returned NPC1 promoter act -3%, ELG1 genotoxic 2%, SMN2 splice up 3%, Rab9 prom act 0% and FLuc counter -1%.
For C=CCn1c(O)c(N=O)c2ccccc21 the results were NPC1 promoter act 0%, ELG1 genotoxic 2%, Rab9 prom act 0% and FLuc counter -3%.
Screening O=C(OCC(=O)N1CCc2ccccc21)c1c2c(nc3ccccc13)CCCC2 returned NPC1 promoter act 8%, ELG1 genotoxic -19%, Rab9 prom act 21% and FLuc counter 6.7µM*.
Cc1cc(CNC(=O)c2cc(-c3ccccc3)nc3ccccc23)nn1C was read as NPC1 promoter act 0%, ELG1 genotoxic -12%, SMN2 splice up 6%, Rab9 prom act -10% and FLuc counter inconclusive.
Screening O=C(O)c1cc(N/N=C/c2cccnc2)ccc1Cl returned NPC1 promoter act 26%, ELG1 genotoxic 5%, Rab9 prom act 24% and FLuc counter 19µM*.
`Cc1cccc(OCC(=O)NCCNC(=O)c2ccncc2)c1` gave NPC1 promoter act 2%, ELG1 genotoxic -4%, Rab9 prom act 0% and FLuc counter 0%.
For Cc1nn(C)cc1NC(=O)Cn1nc(C(F)(F)F)cc1C1CC1 the results were NPC1 promoter act -4%, ELG1 genotoxic 0%, SMN2 splice up 15%, Rab9 prom act 3% and FLuc counter 0%.
COc1ccc(/C=C2\SC(=S)N(Cc3cccnc3)C2=O)cc1C was read as NPC1 promoter act 2%, ELG1 genotoxic 4%, SMN2 splice up -18%, Rab9 prom act 1% and FLuc counter 5.4µM*.
For Cn1ccnc1SCC(=O)c1cccc(Br)c1 the results were NPC1 promoter act 18%, ELG1 genotoxic inconclusive, SMN2 splice up 14%, Rab9 prom act inconclusive and FLuc counter 15µM*.
Screening CC1=CN2C(=N)/C(=C/c3ccc(Sc4ccc(C)cc4)o3)C(=O)N=C2S1 returned NPC1 promoter act 7%, ELG1 genotoxic 1%, SMN2 splice up 2%, Rab9 prom act -8% and FLuc counter 19µM*.
For CCc1ccc(NC(=O)CSc2ncc(S(=O)(=O)c3cc(C)ccc3C)c(=O)[nH]2)cc1 the results were SMN2 splice up -3% and FLuc counter 9.5µM*.
